This is part of a sample that, as a whole, favours compounds with a hit. Of some 79,000 tested, about 15% had one in any assay. Calls of active or inactive are those of the source. Rule as the data show it: active = growth inhibition above about 70%; inactive = the rest.
How the values were obtained:
[1] = NCI Yeast Anticancer Drug Screen. Data for the rad52 strain (AID 147);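 also: 0% = growth of vehicle-treated control cultures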; details: S. cerevisiae rad52 mutant growth inhibition, active compounds read high
In short: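 Here a repair-compromised yeast strain receives each compound; its growth is then quantified and normalised to vehicle-only controls.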

[2] = NCI Yeast Anticancer Drug Screen. Data for the wt1 strain (AID 149);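 also: 0% = growth of vehicle-treated wt1 cultures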; details: S. cerevisiae wt1 strain (SPY 50644) growth inhibition, active compounds read high
In short: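 The wt1 strain was treated with compounds, and growth was compared with vehicle-treated cultures to give inhibition.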

[3] = NCI Yeast Anticancer Drug Screen. Data for the rad50EPP+ strain (AID 151);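 also: 0% = growth of vehicle-treated control cultures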; details: S. cerevisiae rad50 mutant strain, active compounds read high
In short: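 Read-out is yeast growth inhibition relative to vehicle; cells used were the rad50EPP+ strain.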

[4] = NCI Yeast Anticancer Drug Screen. Data for the rad50 strain (AID 155);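 also: 0% = growth of vehicle-only cultures of the same strain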; details: S. cerevisiae rad50 strain growth inhibition, active compounds read high
In short: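 Cells are treated with compound, grown, and their growth is then scored against vehicle-only cultures of the same repair-deficient yeast strain.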

[5] = NCI Yeast Anticancer Drug Screen. Data for the mec2-1 strain (AID 157); details: S. cerevisiae mec2-1 strain, active compounds read high
In short: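 Using mec2-1 yeast: add compound, measure growth, express inhibition versus vehicle-treated cultures.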

[6] = NCI Yeast Anticancer Drug Screen. Data for the rad14 strain (AID 159);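 also: 0% = growth of vehicle-treated control cultures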; details: S. cerevisiae rad14 strain growth inhibition, active compounds read high
In short: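 Readout: yeast growth inhibition, referenced to vehicle-only cultures. Strain bears a defined alteration in DNA damage repair.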

[7] = NCI Yeast Anticancer Drug Screen. Data for the sgs1 mgt1 strain (AID 161);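 also: 0% = growth of cultures given vehicle only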; details: S. cerevisiae sgs1 mgt1 strain, active compounds read high
In short: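 Percent growth inhibition was derived by comparing compound-exposed mutant yeast with vehicle-exposed cultures. The strain carries alterations in DNA damage repair.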

[8] = NCI Yeast Anticancer Drug Screen. Data for the cln2 rad14 strain (AID 165);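 also: 0% = growth equal to vehicle treated cultures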; details: S. cerevisiae cln2 rad14 strain, active compounds read high
In short: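 Yeast strain cln2 rad14, bearing defects in cell cycle control and DNA repair, serves as the test system; values reflect growth inhibition compared with vehicle.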

[9] = NCI Yeast Anticancer Drug Screen. Data for the bub3 strain (AID 167); details: S. cerevisiae bub3 mutant strain, active compounds read high
In short: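 Part of a panel of yeast mutants defective in DNA damage repair or cell cycle regulation. Each strain is grown with compound, and inhibition is calculated relative to solvent-treated cultures.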

[10] = NCI Yeast Anticancer Drug Screen. Data for the wt2 strain (AID 169);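 also: 0% = growth of vehicle-treated yeast cultures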; details: S. cerevisiae wt2 strain growth inhibition, active compounds read high
In short: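 Treated yeast vs. vehicle-treated yeast: growth inhibition determined.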

[11] = NCI Yeast Anticancer Drug Screen. Data for the mlh1 strain (AID 171);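 also: 0% = growth of vehicle-treated control cultures of the same strain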; details: S. cerevisiae mlh1 strain growth inhibition, active compounds read high
In short: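 A yeast strain with a defined genetic lesion serves as the test organism. Cultures receive compound or vehicle, and growth is measured.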

[12] = NCI Yeast Anticancer Drug Screen. Data for the sgs1 strain (AID 173);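 also: 0% = growth of vehicle-only control cultures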; details: S. cerevisiae sgs1 mutant, active compounds read high
In short: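 A genetically defined yeast mutant is incubated with the test compound, and its growth is compared to that of the same strain given vehicle.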

[13] = NCI Yeast Anticancer Drug Screen. Data for the mlh1 rad18 strain (AID 175); details: S. cerevisiae mlh1 rad18 strain growth inhibition, active compounds read high
In short: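 Steps: expose repair-defective yeast to compound; measure growth; express inhibition against vehicle-treated controls.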

[14] = NCI Yeast Anticancer Drug Screen. Data for the rad18 strain (AID 177); details: S. cerevisiae rad18 mutant growth inhibition, active compounds read high
In short: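 Measured value is growth inhibition of a yeast strain bearing a DNA repair alteration, referenced to vehicle-treated cells.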

[15] = NCI Yeast Anticancer Drug Screen. Data for the mgt1 strain (AID 153); details: S. cerevisiae mgt1 mutant growth inhibition, active compounds read high
In short: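 Measured: inhibition of mgt1 yeast growth by compound, normalized to vehicle-treated cultures.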

[16] = NCI Yeast Anticancer Drug Screen. Data for the CLN2oe strain (AID 163);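 also: 0% = growth of vehicle-only control cultures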; details: S. cerevisiae CLN2oe strain, active compounds read high
In short: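 Whole-cell yeast growth assay. A strain engineered for altered cell-cycle control received compound, and inhibition relative to vehicle-treated cultures was recorded.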

[17] = at 5.0 µM (retest, dose inferred, filed as 0.5)
[18] = at 50.0 µM (retest, dose inferred, filed as 5.0)

Measured: growth inhibition

COc1ccc2nc3cccc([N+](=O)[O-])c3c(NCCN(CCO)CCO)c2c1
inactive: [2]; at 1.2 µM -2% | [2]; at 3.7 µM 6% | [2]; at 11.0 µM 31% | [3]; at 1.2 µM 3% | [3]; at 3.7 µM 13% | [3]; at 11.0 µM 44% | [4]; at 1.2 µM 43% | [4]; [17] 42% | [5]; at 1.2 µM 14% | [5]; [17] 13% | [7]; at 50.0 µM 69.5% | [9]; at 1.2 µM -13% | [9]; at 3.7 µM -18% | [9]; [17] -41% | [9]; at 11.0 µM -2% | [9]; at 33.0 µM 52% | [9]; at 50.0 µM 43.6% | [10]; at 1.2 µM -2% | [10]; at 3.7 µM -1% | [10]; at 11.0 µM 11% | [10]; at 33.0 µM 53% | [11]; at 1.2 µM 5% | [11]; at 3.7 µM 25% | [11]; at 11.0 µM 61% | [13]; [17] 68%
active: [1]; at 1.2 µM 75% | [1]; at 3.7 µM 92% | [1]; at 11.0 µM 94% | [1]; at 33.0 µM 96% | [1]; at 100.0 µM 96% | [2]; at 33.0 µM 73% | [2]; at 100.0 µM 77% | [3]; at 33.0 µM 78% | [3]; at 100.0 µM 94% | [4]; at 3.7 µM 81% | [4]; at 11.0 µM 91% | [4]; at 33.0 µM 94% | [4]; [18] 96% | [4]; at 50.0 µM 81.2% | [4]; at 100.0 µM 94% | [5]; at 3.7 µM 82% | [5]; at 11.0 µM 95% | [5]; at 33.0 µM 97% | [5]; [18] 97% | [5]; at 50.0 µM 86.2% | [5]; at 100.0 µM 97% | [6]; at 1.2 µM 84% | [6]; at 3.7 µM 96% | [6]; at 11.0 µM 98% | [6]; at 33.0 µM 98% | [6]; at 100.0 µM 98% | [7]; [17] 78% | [7]; [18] 94% | [8]; [17] 81% | [8]; [18] 96% | [8]; at 50.0 µM 83.2% | [9]; [18] 86% | [9]; at 100.0 µM 96% | [10]; at 100.0 µM 93% | [11]; at 33.0 µM 84% | [11]; at 100.0 µM 86% | [12]; at 1.2 µM 80% | [12]; at 3.7 µM 90% | [12]; at 11.0 µM 93% | [12]; at 33.0 µM 95% | [12]; at 100.0 µM 96% | [13]; [18] 97% | [13]; at 50.0 µM 74.5% | [14]; at 1.2 µM 94% | [14]; at 3.7 µM 96% | [14]; at 11.0 µM 96% | [14]; at 33.0 µM 95% | [14]; at 100.0 µM 95%

CC(O)C(O)C(O)C(/C=N\Nc1ccccc1)=N/Nc1ccccc1 (stereo unspecified)
inactive: [1]; at 1.2 µM 5% | [1]; at 3.7 µM 10% | [1]; at 11.0 µM 12% | [1]; at 33.0 µM 69% | [2]; at 1.2 µM 4% | [2]; at 3.7 µM 9% | [2]; at 11.0 µM 13% | [2]; at 33.0 µM 8% | [15]; at 1.2 µM 6% | [15]; at 3.7 µM 9% | [15]; at 11.0 µM 10% | [15]; at 33.0 µM 47% | [4]; at 1.2 µM 5% | [4]; at 3.7 µM 5% | [4]; [17] 19% | [4]; at 11.0 µM 10% | [4]; at 33.0 µM 63% | [4]; [18] 51% | [5]; at 1.2 µM -4% | [5]; at 3.7 µM 1% | [5]; [17] -5% | [5]; at 11.0 µM 11% | [5]; at 33.0 µM 46% | [5]; [18] 51% | [5]; at 50.0 µM 58.3% | [6]; at 1.2 µM -2% | [6]; at 3.7 µM -1% | [6]; at 11.0 µM 4% | [6]; at 33.0 µM 21% | [7]; [17] 3% | [7]; [18] 56% | [16]; at 1.2 µM -7% | [16]; at 3.7 µM -4% | [16]; at 11.0 µM -5% | [16]; at 33.0 µM 18% | [16]; at 100.0 µM 28% | [8]; [17] 1% | [8]; [18] 49% | [8]; at 50.0 µM 8.25% | [9]; at 1.2 µM -3% | [9]; at 3.7 µM -3% | [9]; [17] -7% | [9]; at 11.0 µM 19% | [9]; at 33.0 µM 24% | [9]; [18] 43% | [9]; at 50.0 µM 69.1% | [9]; at 100.0 µM 30% | [10]; at 1.2 µM 2% | [10]; at 3.7 µM 8% | [10]; at 11.0 µM 10% | [10]; at 33.0 µM 38% | [11]; at 1.2 µM 3% | [11]; at 3.7 µM 4% | [11]; at 11.0 µM 6% | [11]; at 33.0 µM 68% | [12]; at 1.2 µM 1% | [12]; at 3.7 µM 10% | [12]; at 11.0 µM 11% | [12]; at 33.0 µM 68% | [13]; [17] 7% | [13]; [18] 65% | [14]; at 1.2 µM 5% | [14]; at 3.7 µM 9% | [14]; at 11.0 µM 9%
active: [1]; at 100.0 µM 98% | [2]; at 100.0 µM 96% | [15]; at 100.0 µM 99% | [4]; at 50.0 µM 97.8% | [4]; at 100.0 µM 98% | [5]; at 100.0 µM 98% | [6]; at 100.0 µM 99% | [7]; at 50.0 µM 95.5% | [10]; at 100.0 µM 99% | [11]; at 100.0 µM 98% | [12]; at 100.0 µM 98% | [13]; at 50.0 µM 98.9% | [14]; at 33.0 µM 95% | [14]; at 100.0 µM 99%

Reference: PubChem BioAssay (NCI)
